Measured values taken from the supplement of paper PMC10338343.
± gives the standard deviation. The full ranking holds about 3,000 sequences; the median of “pre-steady-state target cleavage rate” is about 0.0079, and the highest 2% start at about 0.2. The list comes from a sample in which the highest values are over-represented; it also holds similar and randomly drawn sequences.

system: MILI (PIWIL2) piRISC loaded with piRNA #2 (26 nt); test: pre-steady-state target cleavage rate (min^-1); MIWI and MILI are mouse PIWI proteins and EfPiwi is from a freshwater sponge; tags in brackets are library labels; higher = faster piRNA-guided slicing of the target; settings: guide: piRNA #2 5'p-UUAGGUAACCCAGUAGAUCCAGAGGA; auxiliary factor: 500 nM mouse GTSF1
Procedure: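 Cleave-'n-Seq: a library of target RNAs (target site embedded in constant flanks, ACAGCATTCCGCGTTAGTGATATCCG... 5' flank; DNA-blocked outside the site) at 0.1 nM was incubated with 1 nM active mouse MILI or MIWI piRISC (synthetic 5'-monophosphorylated piRNA guide) with or without 500 nM mouse GTSF1 at 33 °C for 1 min to 16 h. Uncleaved targets were sequenced and normalised to non-target controls, and the pooled three trials were fitted to a burst-and-steady-state model to give the pre-steady-state cleavage rate (min^-1; k3 is constrained to at most 1e-4). Sequence is the target site only; target names encode pairing extent (gX:gY) and contiguous / 1-mismatch / 2-mismatch / bulge geometry. Fits with R² ≤ 0 are excluded.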

Going from CUUAUCCUCACCAUCUACUGGGUUACCUAA to CUUAUCCUCUGGAUCUACUGGGUUACGUAA, the “pre-steady-state target cleavage rate” value falls from 0.127 ± 0.051 to 0.0586 ± 0.014.

CUUAACCUCUGCAUCUACUGGGUUACGUAA and CUUAUCCUCAGCAUCUACUGGGUUACCUAA are within error of each other in “pre-steady-state target cleavage rate” value: 0.155 ± 0.069 for the first, 0.271 ± 0.06 for the second.

First: CUUAACCUCAGCAUCUACUGGGUUACCUAA
Second: CUUAACCUCUCGGAUCUACUGGGUUACCUAA
The “pre-steady-state target cleavage rate” value of the first is higher: 0.111 ± 0.027 for the first, 0.0634 ± 0.017 for the second.

First: CUUAAGGAGGGGAUCUACUGGGUUACCUAA
Second: CUUAUCCUCUGGAUGUACAGGGUUACCUAA
The “pre-steady-state target cleavage rate” value of the first is lower: 0.0293 ± 0.022 for the first, 0.135 ± 0.011 for the second.

CUUAACCUCUUGGAUCUACUGGGUUACCUAA and CUUAAGGUCUGGCAUCUACUGGGUUACCUAA are within error of each other in “pre-steady-state target cleavage rate” value: 0.245 ± 0.072 for the first, 0.211 ± 0.069 for the second.

First: CUUAACCUCUGGGAUCUACUGGGUUACCUAA
Second: CUUAACCUCUGGAUCUACUGGGUUACCUAAA
The “pre-steady-state target cleavage rate” value of the first is higher: 0.168 ± 0.03 for the first, 0.0972 ± 0.022 for the second.

First: CUUAAGGUCUGGGUCUACUGGGUUACCUAA
Second: CUUAACCUCUGGCUCUACUGGGUUACCUAA
The “pre-steady-state target cleavage rate” value of the first is lower: 0.0913 ± 0.015 for the first, 0.8 ± 0.2 for the second.

Going from CUUAACCUCUGGCAUCUACUGGGUUACCUAA to CUUAACCUCUGCAUCUACUGGGUUACCUAA, the “pre-steady-state target cleavage rate” value falls from 2.04 ± 1.1 to 0.185 ± 0.036.

CUUAACCUCUGAUCUACUGGGUUACCUAA and CUUAACCUUGGAUCUACUGGGUUACCUAA are within error of each other in “pre-steady-state target cleavage rate” value: 0.0852 ± 0.019 for the first, 0.134 ± 0.041 for the second.

CUUAACCUCUGGACUCUACUGGGUUACCUAA and CUUAAGGUCUGCAUCUACUGGGUUACCUAA are within error of each other in “pre-steady-state target cleavage rate” value: 0.0674 ± 0.018 for the first, 0.0733 ± 0.018 for the second.

Compared with CUUAACCUCUGGAACUUCUGGGUUACCUAA, CUUAAGCUCUGGAUCUAGUGGGAUACCUAA is lower in “pre-steady-state target cleavage rate” value: 0.103 ± 0.028 for the first, 0.00824 ± 0.0045 for the second.

CUUAUCCUCUCGAUCUACUGGGAUACCUAA and CUUAUCCUCUGCAUCUACUGGGAUACCUAA are within error of each other in “pre-steady-state target cleavage rate” value: 0.0565 ± 0.013 for the first, 0.0522 ± 0.025 for the second.

Compared with “CUUAAGGAGACGAUCUACUGGGUUACCUAU [g2:g19:cont:t1U]”, CUUAAGCUCUGGAUCUACUGGGUUAACUAA is higher in “pre-steady-state target cleavage rate” value: 0.00667 ± 0.0036 for the first, 0.095 ± 0.017 for the second.

First: CUUAUCCUCUGGAUCUACUGGGCUUACCUAA
Second: CUUAAGCUCUGGCAUCUACUGGGUUACCUAA
The “pre-steady-state target cleavage rate” value of the first is lower: 0.0139 ± 0.005 for the first, 0.453 ± 0.15 for the second.

Compared with CUUAAGCUCUGGCUCUACUGGGUUACCUAA, CUUAACCUCUGGAUUACUGGGUUACCUAA is lower in “pre-steady-state target cleavage rate” value: 0.163 ± 0.034 for the first, 0.0792 ± 0.024 for the second.

Compared with CUUAAGCUCUGCAUCUACUGGGUUACCUAA, CUUAACCUCUGGAUUCUACUGGGUUACCUAA is higher in “pre-steady-state target cleavage rate” value: 0.0767 ± 0.016 for the first, 0.273 ± 0.093 for the second.

First: CUUAACCUCUGGAUCUACUGGGUUACCUAA [g2:g25:cont:t1A]
Second: CUUAUCGUCAGGAUCUACUGGGUUACCUAA
The “pre-steady-state target cleavage rate” value of the first is higher: 0.101 ± 0.02 for the first, 0.03 ± 0.012 for the second.

First: CUUAUGCUCUGGAUCUACUGCGUUACCUAA
Second: CUUAAGGACUGGAUCUACUGGGUUACCUAA [g2:g22:cont:t1A]
The “pre-steady-state target cleavage rate” value of the first is lower: 0.0127 ± 0.0036 for the first, 0.0428 ± 0.02 for the second.

First: CUUAAGGAGACCUAGUACGGGUUACCUAA
Second: CUUAAGGAGAGGAAUCUACUGGGUUACCUAA
The “pre-steady-state target cleavage rate” value of the first is lower: < 0.0001 for the first, 0.00399 ± 0.0036 for the second.

CUUAUCCUCUGGAUGUACUGGGUUACGUAA and CUUAAGGACUGGAUCUACGGGGUUACCUAA are within error of each other in “pre-steady-state target cleavage rate” value: 0.0286 ± 0.0078 for the first, 0.0466 ± 0.013 for the second.

CUUAUCCUCUGCAUCUACUGGGUUUCCUAA and CUUAUCCUCUGAGAUCUACUGGGUUACCUAA are within error of each other in “pre-steady-state target cleavage rate” value: 0.165 ± 0.071 for the first, 0.106 ± 0.02 for the second.

Compared with CUUAUCCUCUGGUUCUACUGGGUUUCCUAA, CUUAUCCUCUGGUUCUACUGGGUUAGCUAA is lower in “pre-steady-state target cleavage rate” value: 2.2 ± 1.7 for the first, 0.235 ± 0.069 for the second.

CUUAUCCUCUGGUUCUACUGGGAUACCUAA and CUUAUCCUCUAGAUCUACUGGGUUACCUAA are within error of each other in “pre-steady-state target cleavage rate” value: 0.188 ± 0.078 for the first, 0.224 ± 0.034 for the second.

CUUAACCUCUGGACUACUGGGUUACCUAA and CUUAUCCUCUGCAUCUACUGGGUUAGCUAA are within error of each other in “pre-steady-state target cleavage rate” value: 0.156 ± 0.037 for the first, 0.145 ± 0.054 for the second.

Going from CUUAACCUCUGGUAGUACUGGGUUACCUAA to CUUAUCCUCUGGAUCUACUGGGUUAGCUAA, the “pre-steady-state target cleavage rate” value rises from 0.078 ± 0.025 to 0.129 ± 0.025.

Going from CUUAUCCUCUAGGAUCUACUGGGUUACCUAA to CUUAACCUCUGGUACUACUGGGUUACCUAA, the “pre-steady-state target cleavage rate” value rises from 0.049 ± 0.012 to 0.256 ± 0.074.

CUUAAGCUCUGGAUCUACAGGGUUACGUAA and CUUAAGCUCUGGAUCCACUGGGUUACCUAA are within error of each other in “pre-steady-state target cleavage rate” value: 0.0394 ± 0.01 for the first, 0.0284 ± 0.0092 for the second.

First: CUUAACCUCUGCAUCUACAGGGUUACCUAA
Second: CUUAAGGACUCGAUCUACUGGGUUACCUAA
The “pre-steady-state target cleavage rate” value of the first is higher: 0.0773 ± 0.014 for the first, 0.0128 ± 0.0065 for the second.

CUUAAGGAGAGGAUCUACAGGGUUACCUUA and CUUAACCUCUGGAUCUAGUGGGAUACCUAA are within error of each other in “pre-steady-state target cleavage rate” value: 0.0102 ± 0.0051 for the first, 0.0146 ± 0.0055 for the second.

Compared with CUUAUCCUCUGGAUGUACUGGGUUACCUAA, CUUAAGGUCUGGAUCUACUGGGAAACCUAA is lower in “pre-steady-state target cleavage rate” value: 0.108 ± 0.022 for the first, 0.0107 ± 0.0055 for the second.

Going from CUUAUCCUCUGGAACUACUGGGUUACCUUA to CUUAACCUCUGGUUCUACUGGGUUACGUAA, the “pre-steady-state target cleavage rate” value falls from 0.266 ± 0.073 to 0.12 ± 0.043.

Compared with CUUAUCCUCUGGUUCUACUGGGUUACGUAA, CUUAAGCUCUGGUUCUACUGGGUUACCUUA is lower in “pre-steady-state target cleavage rate” value: 0.634 ± 0.25 for the first, 0.126 ± 0.036 for the second.

Compared with CUUAUCCUCUGGUUCUACUGGGUUACCAAA, CUUAUCCUCUGGAUCUACUGGGUUACCAA is lower in “pre-steady-state target cleavage rate” value: 0.453 ± 0.15 for the first, 0.123 ± 0.022 for the second.

CUUAUCCUCUGGAACUACUGGGUUACCAAA and CUUAAGCUCUGGUUCUACUGGGUUACCUAA are within error of each other in “pre-steady-state target cleavage rate” value: 0.13 ± 0.044 for the first, 0.131 ± 0.027 for the second.

CUUAUCCUCUGGAACUACUGGGUUACGUAA and CUUAAGCUCUGGUUCUACUGGGUUACCAAA are within error of each other in “pre-steady-state target cleavage rate” value: 0.197 ± 0.068 for the first, 0.199 ± 0.063 for the second.

CUUAUCCUCUGGAACUACUGGGUUACCUAA and CUUAUCCUCUCGAUCUACUGGGUUACCAAA are within error of each other in “pre-steady-state target cleavage rate” value: 0.188 ± 0.042 for the first, 0.13 ± 0.025 for the second.
